# Data from PubChem BioAssay (NCATS).
# Unmarked numbers belong to inactive results. Inconclusive results are not listed. A call without a number means that no potency is given here. Active and inactive are the calls of the source. Unless noted, the call rests on the fitted dose curve; in most records, active means well fitted curve in the direction sought with a large enough effect; inconclusive means small, poorly fitted or top-dose-only effect, or another doubt; inactive means no such curve, though single readings can be large; an effect the other way counts as inactive or inconclusive.
# Experiments:
# [1] = Validation of Assay for Modulators of Lamin A Splicing (AID 1459; active means well fitted curve in the direction sought with a large enough effect in the signal ratio; the % refers to the signal ratio;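 further: cells exposed to compound for two days before reading; ratio rise marks activators and ratio drop marks inhibitors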); conditions: Lamin A splicing dual RFP/GFP fluorescence reporter; series mostly up to 9.22 µM
# Method in brief: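 S3 HeLa stably expressing lamin A-EGFP splicing minigene and DsRed2, 600 cells/well in Opti-MEM with 2% FBS, treated 48 h at 37C; laser-scanning cytometry gives GFP/RFP total intensity ratio; ancitabine positive control, 0.5% DMSO vehicle.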
# [2] = target: DNA repair nuclease/redox regulator APEX1 (Homo sapiens) (UniProt P27695); experiment: qHTS Validation Assay for Inhibitors of the Human Apurinic/apyrimidinic Endonuclease 1 (APE1) (AID 1705; further: potency means the concentration at half of the fitted maximal effect); conditions: purified APE1 endonuclease activity, fluorescence, titration; series mostly up to 57.1 µM
# Chain of DNA repair nuclease/redox regulator APEX1 (Homo sapiens) (P27695 whole entry, looked up): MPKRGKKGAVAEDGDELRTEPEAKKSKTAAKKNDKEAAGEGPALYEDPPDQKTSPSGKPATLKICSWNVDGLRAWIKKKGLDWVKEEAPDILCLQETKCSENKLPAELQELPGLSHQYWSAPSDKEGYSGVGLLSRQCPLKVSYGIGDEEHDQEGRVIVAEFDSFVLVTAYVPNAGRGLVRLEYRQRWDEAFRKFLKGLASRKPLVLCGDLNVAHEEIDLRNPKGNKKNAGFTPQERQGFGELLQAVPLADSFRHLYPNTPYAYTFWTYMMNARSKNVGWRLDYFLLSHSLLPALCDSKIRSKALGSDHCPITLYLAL
# Method in brief: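 Fluorogenic double-stranded THF abasic-site substrate (5'-TAMRA/3'-BHQ-2), 50 nM final. Enzyme preincubated with compound 15 min at room temperature, then substrate added. Kinetic fluorescence (ex 525/em 598 nm) read three times at 60 s intervals; activity taken as third-minus-first read difference.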
# [3] = Counterscreen for APE1 Inhibitors: Fluorescent Dye Displacement Validation Assay (AID 1707); conditions: fluorescent dye displacement from DNA; series mostly up to 57.1 µM
# Method in brief: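 Thiazole Orange displacement from dsDNA: 250 nM ThO with 50 nM TAMRA-labelled abasic-site (tetrahydrofuran) duplex in 50 mM Tris-HCl pH7.5, 50mM NaCl, 2 mM MgCl2, 0.01% Tween-20. Loss of endpoint fluorescence (ex 480 nm, em 540 nm) flags DNA binders.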
# [4] = target: Endonuclease 4 (Escherichia coli (strain K12)) (UniProt P0A6C1); experiment: Counterscreen for APE1 Inhibitors: qHTS Validation Assay for Inhibitors of Endonuclease IV (AID 1708); conditions: E. coli endonuclease IV, DNA cleavage fluorescence; series mostly up to 57.1 µM
# Method in brief: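 2 nM enzyme was preincubated with compounds for 15 min at room temperature in 50 mM Tris-HCl pH 7.5, 50 mM NaCl, 2 mM MgCl2, 1 mM DTT, 0.01% Tween-20. 50 nM THF-abasic TAMRA/BHQ-2 duplex substrate started the reaction.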
# [5] = qHTS for differential inhibitors of proliferation of Plasmodium falciparum line Dd2 (AID 1882); conditions: Potency: Plasmodium falciparum Dd2 proliferation inhibition; series mostly up to 28.7 µM; further: nearly all actives have a fitted effect of over 65% in size
# Method in brief: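 SYBR Green I DNA fluorescence read-out, ex 485/em 535 nm. Signals were normalized to 0.29 uM artemisinin and DMSO wells, then corrected using vehicle-only plates flanking each stack. Parasite growth ran 72 h in erythrocytes before lysis.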
# [6] = qHTS for differential inhibitors of proliferation of Plasmodium falciparum line W2 (AID 1883); conditions: Potency: Plasmodium falciparum W2 proliferation inhibition; series mostly up to 28.7 µM;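 further: potency means the concentration at half of the fitted maximal effect; parasites grown with compound for 72 h before lysis and staining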
# [7] = target: ATP-dependent DNA helicase Q1 (Homo sapiens) (UniProt P46063); experiment: qHTS Validation Assay for Inhibitors of RecQ-Like Dna Helicase 1 (RECQ1) (AID 2353); conditions: recombinant RECQ1 helicase DNA unwinding assay; series mostly up to 25.6 µM
# Chain of ATP-dependent DNA helicase Q1 (Homo sapiens) (P46063 whole entry, looked up): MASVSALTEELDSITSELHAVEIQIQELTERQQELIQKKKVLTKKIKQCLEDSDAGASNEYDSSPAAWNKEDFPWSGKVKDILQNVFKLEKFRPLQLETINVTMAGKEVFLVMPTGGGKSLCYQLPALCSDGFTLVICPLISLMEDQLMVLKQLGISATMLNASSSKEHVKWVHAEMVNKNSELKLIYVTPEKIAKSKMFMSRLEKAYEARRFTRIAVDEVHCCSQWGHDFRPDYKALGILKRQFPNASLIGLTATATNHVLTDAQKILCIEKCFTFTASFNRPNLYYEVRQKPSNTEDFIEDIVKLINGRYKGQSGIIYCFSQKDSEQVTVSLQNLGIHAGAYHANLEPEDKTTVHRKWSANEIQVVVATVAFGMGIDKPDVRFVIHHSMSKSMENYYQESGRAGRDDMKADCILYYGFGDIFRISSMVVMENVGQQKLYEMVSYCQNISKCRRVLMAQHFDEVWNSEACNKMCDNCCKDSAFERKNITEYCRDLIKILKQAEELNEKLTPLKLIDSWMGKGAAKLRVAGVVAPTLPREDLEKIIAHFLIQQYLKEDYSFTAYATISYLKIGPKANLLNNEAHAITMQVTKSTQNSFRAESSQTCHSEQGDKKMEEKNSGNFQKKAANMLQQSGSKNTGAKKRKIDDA
# Method in brief: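 50 nM RECQ1T1 preincubated 15 min with compound in Tris pH 8.0 buffer with MgCl2, DTT, Tween-20 and 2.5 ug/ml poly(dI-dC); started with 200 nM TAMRA/BHQ-2 forked duplex and 2 mM ATP. Unwinding read as fluorescence (525/598 nm), two reads 2 h apart.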
# [8] = Quantitative high throughput screen for delayed death inhibitors of the malarial parasite plastid, 96 hour incubation (AID 488745); conditions: Plasmodium falciparum growth; series mostly up to 28.7 µM;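 further: luciferase-expressing P. falciparum in erythrocytes at 2% hematocrit and 0.1% parasitemia; nearly all actives have a fitted effect of over 70% in size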
# Method in brief: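 Growth of reporter-bearing P. falciparum in red cells is measured after 96 h with compound, covering two erythrocytic cycles. Luminescence from the integrated luciferase serves as the growth signal.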
# [9] = Quantitative high throughput screen for delayed death inhibitors of the malarial parasite plastid, 48 hour incubation (AID 488752); conditions: Plasmodium falciparum growth; series mostly up to 28.7 µM; further: nearly all actives have a fitted effect of over 65% in size
# Method in brief: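 One parasite generation (48 h, 37 C, 5% CO2) of luciferase-reporter P. falciparum in erythrocytes is run with test compound; decreased luminescence indicates inhibited growth.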
# [10] = target: Galactokinase (Homo sapiens) (UniProt P51570); experiment: qHTS Validation Assay for Inhibitors of Human Galactokinase (GALK) (AID 493189); conditions: purified human GALK enzyme activity, qHTS 7-point titration; series mostly up to 57.5 µM
# Chain of Galactokinase (Homo sapiens) (P51570 whole entry, looked up): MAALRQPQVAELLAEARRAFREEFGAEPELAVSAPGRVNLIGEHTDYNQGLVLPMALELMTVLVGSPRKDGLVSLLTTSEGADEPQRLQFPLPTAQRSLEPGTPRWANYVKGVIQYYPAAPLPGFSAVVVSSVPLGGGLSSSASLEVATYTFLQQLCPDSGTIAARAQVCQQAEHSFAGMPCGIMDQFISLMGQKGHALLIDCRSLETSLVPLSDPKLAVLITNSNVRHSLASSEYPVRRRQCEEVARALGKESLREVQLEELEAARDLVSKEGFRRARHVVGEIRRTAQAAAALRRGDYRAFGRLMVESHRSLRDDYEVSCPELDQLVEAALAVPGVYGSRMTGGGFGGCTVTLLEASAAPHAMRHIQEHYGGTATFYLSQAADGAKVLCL
# Method in brief: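 GALK (5 nM) with 35 uM ATP and 100 uM galactose in HEPES pH 8.0 with MgCl2, NaCl, DTT and BSA. Reaction ran 1 h at room temperature. Residual ATP read by Kinase-Glo Plus luminescence.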
# [11] = Validation screen for small molecules that induce DNA re-replication in SW480 colon adenocarcinoma cells (AID 504364); conditions: DNA re-replication phenotype (high-content imaging); series mostly up to 46.1 µM
# Method in brief: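 Cells are treated 48 hr with test compound, stained 40 min with Hoechst at 37 C, and scanned for nuclear fluorescence; compounds inducing re-replication increase nuclei with elevated intensity.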
# [12] = target: Voltage-gated inwardly rectifying potassium channel KCNH2 (Homo sapiens) (UniProt Q12809); experiment: qHTS Assay for Small Molecule Inhibitors of the Human hERG Channel Activity (AID 588834); conditions: U2OS BacMam hERG, FluxOR thallium flux fluorescence; series mostly up to 46.1 µM;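 further: top concentration of the series differs between compounds; lower thallium flux fluorescence means stronger hERG block; nearly all actives have a fitted effect of over 50% in size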
# Chain of Voltage-gated inwardly rectifying potassium channel KCNH2 (Homo sapiens) (Q12809 whole entry, looked up): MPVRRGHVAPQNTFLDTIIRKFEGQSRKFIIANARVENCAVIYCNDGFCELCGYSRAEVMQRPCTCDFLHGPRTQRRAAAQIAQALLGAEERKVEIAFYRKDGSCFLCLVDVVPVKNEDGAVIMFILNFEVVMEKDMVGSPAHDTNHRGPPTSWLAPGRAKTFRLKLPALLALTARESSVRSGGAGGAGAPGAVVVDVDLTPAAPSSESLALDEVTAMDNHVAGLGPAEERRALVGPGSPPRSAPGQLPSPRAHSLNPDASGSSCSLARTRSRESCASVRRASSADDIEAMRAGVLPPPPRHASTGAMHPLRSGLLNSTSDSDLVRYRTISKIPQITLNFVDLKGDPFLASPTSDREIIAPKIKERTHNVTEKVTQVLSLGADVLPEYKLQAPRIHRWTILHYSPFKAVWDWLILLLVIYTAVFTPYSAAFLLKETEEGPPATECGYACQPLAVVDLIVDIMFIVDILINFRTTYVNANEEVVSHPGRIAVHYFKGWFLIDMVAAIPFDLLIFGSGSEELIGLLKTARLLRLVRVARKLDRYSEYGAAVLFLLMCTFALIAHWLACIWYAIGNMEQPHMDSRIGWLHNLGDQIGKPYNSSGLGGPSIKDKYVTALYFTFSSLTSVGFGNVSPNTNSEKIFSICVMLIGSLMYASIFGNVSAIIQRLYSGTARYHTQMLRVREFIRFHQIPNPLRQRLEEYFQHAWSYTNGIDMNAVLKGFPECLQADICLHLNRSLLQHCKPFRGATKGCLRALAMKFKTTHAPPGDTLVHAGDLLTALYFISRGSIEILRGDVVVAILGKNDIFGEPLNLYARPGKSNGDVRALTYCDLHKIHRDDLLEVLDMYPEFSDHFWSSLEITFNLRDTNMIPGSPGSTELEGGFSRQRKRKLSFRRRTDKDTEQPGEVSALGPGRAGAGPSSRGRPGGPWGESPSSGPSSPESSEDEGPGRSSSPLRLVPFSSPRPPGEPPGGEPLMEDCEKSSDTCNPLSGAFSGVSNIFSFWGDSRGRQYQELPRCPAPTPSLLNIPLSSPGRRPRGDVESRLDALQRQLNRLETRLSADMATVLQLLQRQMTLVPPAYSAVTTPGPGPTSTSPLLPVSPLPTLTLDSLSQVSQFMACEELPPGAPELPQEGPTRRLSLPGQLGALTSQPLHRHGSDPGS
# Method in brief: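 U2OS cells BacMam-transduced with hERG, 2000 cells/well, compound ~10 min at 37 °C before stimulation buffer. FluxOR thallium flux fluorescence read kinetically on FDSS; decrease indicates block; AC50 from Hill fits.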
# [13] = target: Glucocorticoid receptor (Homo sapiens) (UniProt P04150); experiment: GR-EFC Redistribution (AID 451; calls by dose curve; further: potency means the concentration at half of the fitted maximal effect); conditions: CHO-K1 GR-EFC translocation, beta-gal luminescence, 2 h
# Chain of Glucocorticoid receptor (Homo sapiens) (P04150 whole entry, looked up, the tested form may be a part): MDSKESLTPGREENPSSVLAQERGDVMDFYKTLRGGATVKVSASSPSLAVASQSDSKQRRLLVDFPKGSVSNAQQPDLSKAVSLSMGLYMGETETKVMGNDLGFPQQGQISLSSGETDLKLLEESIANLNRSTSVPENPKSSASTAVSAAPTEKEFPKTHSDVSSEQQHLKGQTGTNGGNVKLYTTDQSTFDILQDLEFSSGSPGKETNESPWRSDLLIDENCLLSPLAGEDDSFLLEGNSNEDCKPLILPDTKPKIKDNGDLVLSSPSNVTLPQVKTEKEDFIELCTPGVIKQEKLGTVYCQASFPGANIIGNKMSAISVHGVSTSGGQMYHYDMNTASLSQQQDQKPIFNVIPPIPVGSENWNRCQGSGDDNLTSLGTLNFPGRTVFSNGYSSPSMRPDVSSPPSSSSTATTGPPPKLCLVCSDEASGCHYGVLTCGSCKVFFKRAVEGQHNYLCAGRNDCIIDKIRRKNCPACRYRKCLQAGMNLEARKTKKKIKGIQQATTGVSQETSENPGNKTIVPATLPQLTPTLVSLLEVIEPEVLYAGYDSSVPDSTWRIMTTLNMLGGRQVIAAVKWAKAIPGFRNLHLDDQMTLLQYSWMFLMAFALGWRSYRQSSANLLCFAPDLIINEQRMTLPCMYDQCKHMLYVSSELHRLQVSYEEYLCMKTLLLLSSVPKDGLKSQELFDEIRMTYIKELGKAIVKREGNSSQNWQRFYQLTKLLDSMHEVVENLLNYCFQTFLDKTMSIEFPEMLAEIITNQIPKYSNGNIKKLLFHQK
# Method in brief: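 CHO-K1 cells stably expressing nuclear-localized β-gal enzyme acceptor and GR fused C-terminally to the enzyme donor fragment; ligand-driven nuclear translocation restores β-gal by complementation. Compounds titrated up to 46 uM final, 2 h at 37 °C; luminescence read.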
# [14] = target: Mitogen-activated protein kinase 10 (Mus musculus) (UniProt Q61831); experiment: JNK3 AlphaScreen Assay (AID 530; active means well fitted curve in either direction with a large enough effect, not every such curve was filed as active;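 further: kinase came from lysate of stimulated human HepG2 cells; signal reports phosphorylation of biotinylated GST-cJun 1-79 at Ser73 with 10 µM ATP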); conditions: JNK3 lysate, c-Jun phosphorylation; series mostly up to 57.1 µM
# Method in brief: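 JNK3 came from HepG2 lysates pre-activated with IL-1beta and TNF-alpha and phosphorylated biotinylated GST-cJun (1-79) at 10 uM ATP, pH 7.6, room temperature. Compounds were titrated. AlphaScreen signal used anti-phospho-cJun (Ser73) antibody.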
# [15] = target: Cytochrome P450 3A4 (Homo sapiens) (UniProt P08684); experiment: qHTS Assay for Activators of Cytochrome P450 3A4 (AID 885); conditions: recombinant CYP3A4, Luciferin-PPXE luminescence, 60 min; series mostly up to 57.1 µM; further: nearly all actives have a fitted effect of over 65% in size
# Chain of Cytochrome P450 3A4 (Homo sapiens) (P08684 whole entry, looked up): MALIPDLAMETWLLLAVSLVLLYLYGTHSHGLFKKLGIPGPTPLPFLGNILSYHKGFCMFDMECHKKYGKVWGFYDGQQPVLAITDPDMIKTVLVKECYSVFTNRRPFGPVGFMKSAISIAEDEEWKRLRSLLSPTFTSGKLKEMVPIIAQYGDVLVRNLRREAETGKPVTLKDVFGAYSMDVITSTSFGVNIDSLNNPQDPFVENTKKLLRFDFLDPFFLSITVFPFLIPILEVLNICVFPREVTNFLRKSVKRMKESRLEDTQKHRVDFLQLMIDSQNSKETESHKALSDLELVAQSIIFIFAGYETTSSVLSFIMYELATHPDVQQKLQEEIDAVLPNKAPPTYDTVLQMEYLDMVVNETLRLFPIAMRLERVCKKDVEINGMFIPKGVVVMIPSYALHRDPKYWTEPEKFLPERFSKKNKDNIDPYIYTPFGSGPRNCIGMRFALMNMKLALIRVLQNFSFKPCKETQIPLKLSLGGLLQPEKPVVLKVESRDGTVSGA
# Method in brief: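 20nM CYP3A4 + 25uM Luciferin-PPXE (=KM), 200mM KPO4; cpd 10 min RT; NADPH regen, 60 min RT; stop w/ detection buffer, 20 min; luminescence. Normalized to 57 uM ketoconazole.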
# [16] = target: Ubiquitin carboxyl-terminal hydrolase 1 (Homo sapiens) (UniProt O94782); experiment: Inhibitors of USP1/UAF1: Pilot qHTS (AID 504865); conditions: purified USP1/UAF1, Ub-rhodamine cleavage fluorescence; series mostly up to 54.9 µM;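 further: rhodamine fluorescence freed from ubiquitin-rhodamine substrate followed over time; top concentration of the series differs between compounds; nearly all actives have a fitted effect of over 35% in size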
# Chain of Ubiquitin carboxyl-terminal hydrolase 1 (Homo sapiens) (O94782 whole entry, looked up): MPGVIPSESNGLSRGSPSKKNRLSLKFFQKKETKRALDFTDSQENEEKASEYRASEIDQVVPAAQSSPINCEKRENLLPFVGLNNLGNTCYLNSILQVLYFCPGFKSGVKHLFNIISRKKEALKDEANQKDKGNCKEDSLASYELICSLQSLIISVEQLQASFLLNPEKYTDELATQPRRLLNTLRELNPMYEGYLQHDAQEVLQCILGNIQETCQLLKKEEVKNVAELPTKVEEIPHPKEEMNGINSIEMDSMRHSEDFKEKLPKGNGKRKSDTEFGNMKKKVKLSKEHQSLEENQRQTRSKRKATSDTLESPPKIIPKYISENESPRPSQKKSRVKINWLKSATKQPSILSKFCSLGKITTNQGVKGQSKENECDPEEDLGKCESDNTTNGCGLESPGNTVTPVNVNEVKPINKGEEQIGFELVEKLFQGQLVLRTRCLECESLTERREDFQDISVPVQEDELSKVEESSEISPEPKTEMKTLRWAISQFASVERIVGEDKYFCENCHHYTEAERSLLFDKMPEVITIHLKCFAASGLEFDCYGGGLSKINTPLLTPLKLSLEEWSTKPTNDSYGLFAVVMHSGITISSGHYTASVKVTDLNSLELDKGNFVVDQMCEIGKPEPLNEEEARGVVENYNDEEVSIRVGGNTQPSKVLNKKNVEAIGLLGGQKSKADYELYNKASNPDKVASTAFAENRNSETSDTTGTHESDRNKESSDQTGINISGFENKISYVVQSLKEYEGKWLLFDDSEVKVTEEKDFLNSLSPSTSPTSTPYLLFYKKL
# Method in brief: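 USP1/UAF1 complex at 1 nM preincubated 15 min at room temperature with compound, then Ub-Rho substrate added at 150 nM final. Fluorescence (480/540 nm) read kinetically in 50 mM HEPES pH 7.8, 0.5 mM EDTA, 1 mM TCEP, 0.1 mg/ml BSA, 0.01% Tween-20.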
# [17] = S16 Schwann cell PMP22 intronic element firefly luciferase assay (AID 624032); conditions: S16 rat Schwann cells, PMP22 element FLuc, 24 h; series mostly up to 57.5 µM; further: nearly all actives have a fitted effect of over 30% in size; further: potency means the concentration at half of the fitted maximal effect
# Method in brief: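 Rat S16 Schwann cells stably carrying a PMP22 intronic element-driven Fluc reporter were seeded overnight, then exposed to compounds for 24 h at 37 °C. Luminescence was normalized to PTC124 (positive control) and DMSO (0% activity).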
# [18] = tested on: CP297; experiment: qHTS profiling for inhibitors of Plasmodium falciparum proliferation (AID 504749); further: nearly all actives have a fitted effect of over 60% in size; further: potency means the concentration at half of the fitted maximal effect; conditions: P. falciparum in erythrocytes, SYBR Green DNA, 72 h; series mostly up to 28.7 µM
# Method in brief: (§1)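 P. falciparum-infected erythrocytes (0.3% parasitemia, 2.5% hematocrit final) were exposed to compounds for 72 h at 37 C in 5% CO2, then lysed with SYBR Green buffer overnight at room temperature; parasite DNA fluorescence was normalized to artemisinin and DMSO controls.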
# [19] = tested on: CP315; experiment: as above; conditions: P. falciparum in erythrocytes, SYBR Green DNA, 72 h; series mostly up to 28.7 µM
# Method in brief: as §1
# [20] = tested on: FAB9; experiment: as above; conditions: P. falciparum in erythrocytes, SYBR Green DNA, 72 h; series mostly up to 28.7 µM
# Method in brief: as §1
compound,measurement,setting,value
C[C@H]1CC2[C@@H]3CCC4=CC(=O)C=C[C@]4(C)[C@@]3(F)[C@@H](O)C[C@]2(C)[C@@]1(O)C(=O)CO (stereo not given in full),outcome,[1],inactive
same,Potency,[2],39.8 µM (active)
same,Potency,[3],inactive
same,outcome,[4],inactive
same,Potency,[5],inactive
same,Potency,[6],10 µM (active)
same,Potency,[7],inactive
same,Potency,[8],inactive
same,Potency,[9],inactive
same,outcome,[10],inactive
same,outcome,[11],inactive
same,Potency,[12],inactive
CN(CCOc1ccc(C[C@H](Nc2ccccc2C(=O)c2ccccc2)C(=O)O)cc1)c1ccccn1,Potency,[13],> 46 µM
same,outcome,[14],inactive
same,Potency,[15],inactive
same,outcome,[1],inactive
same,Potency,[2],inactive
same,Potency,[3],inactive
same,outcome,[4],inactive
same,Potency,[5],inactive
same,Potency,[6],8.91 µM (active)
same,Potency,[7],inactive
same,Potency,[8],inactive
same,Potency,[9],inactive
same,outcome,[10],inactive
same,outcome,[11],inactive
same,Potency,[12],inactive
C[C@@]12C(=O)OC(=O)[C@]1(C)[C@H]1CC[C@@H]2O1,Potency,[13],> 20.6 µM
same,outcome,[14],inactive
same,Potency,[16],inactive
same,Potency,[17],0.616 µM (active)
same,Potency,[18],3.22 µM (active)
same,Potency,[19],5.73 µM (active)
same,Potency,[20],inactive
C=C1CCC2[C@](C)(CO)C(O)CC[C@]2(C)C1C/C=C1/C(=O)OCC1O (stereo not given in full),Potency,[15],inactive
same,Potency,[16],inactive
same,Potency,[17],14.4 µM (active)
same,Potency,[18],inactive
same,Potency,[19],inactive
same,Potency,[20],inactive
COC1=C(OC)C(=O)C(C/C=C(\C)CC/C=C(\C)CC/C=C(\C)CC/C=C(/C)CC/C=C(\C)CC/C=C(\C)CC/C=C(\C)CC/C=C(\C)CC/C=C(\C)CCC=C(C)C)=C(C)C1=O,Potency,[16],inactive
CC(/C=C1\SC(=S)N(CC(=O)O)C1=O)=C\c1ccccc1,Potency,[17],inactive
same,Potency,[18],inactive
same,Potency,[19],inactive
same,Potency,[20],inactive
